{"source": "PubChem BioAssay AID504329", "about": "(Southern Research Specialized Biocontainment Screening …, 2011)", "note": "Among all 340,000 compounds or so, about 1,000 (0.29%) were called active. Only a sample is shown. Entries with a potency or affinity are not part of this list. Values without a mark were called inactive. Rule as the data show it: inconclusive = inhibition above about 27% without an active follow-up result; inactive = below that."}
{"assay": "NS1A inhibition, H1N1 influenza, cell based functional assay (AID 504329)", "conditions": "percent inhibition, at 12.5 µM, stronger effect = higher value", "units": {"inhibition": "%"}}
{"smiles": "Nc1ccc2nc(-c3cccc(-c4nc5ccc(N)cc5[nH]4)n3)[nH]c2c1", "inhibition": 16.6}
{"smiles": "Nc1ccc2cn[nH]c2c1", "inhibition": 0.77}
{"smiles": "O=C(OCCn1c(=S)sc2ccccc21)c1ccccc1", "inhibition": -0.85}
{"smiles": "O=C(c1ccccc1)c1ccc(C(=O)N2CCOCC2)cc1", "inhibition": 2.77}
{"smiles": "O=C(CSc1nnc(-c2cccnc2)o1)Nc1ccccn1", "inhibition": 19}
{"smiles": "CC(=O)Nc1ccc(NC(=O)CSc2nnc(-c3cccnc3)o2)cc1", "inhibition": -1.5}
{"smiles": "CCOC(=O)C1CCCN(c2c(NCCc3ccc(S(N)(=O)=O)cc3)c(=O)c2=O)C1", "note": "(stereo not given)", "inhibition": -1.2}
{"smiles": "Cc1ccc2c(CN(C)Cc3ccc(OC(F)F)cc3)cc(=O)oc2c1C", "inhibition": -13.7}
{"smiles": "CN(Cc1nccs1)C(=O)C1CCC(=O)N(Cc2ccccc2F)C1", "note": "(stereo not given)", "inhibition": -7.1}
{"smiles": "COc1cccc(/C=C2\\SC(=S)N(CCCC(=O)N3CCCCC3)C2=O)c1", "inhibition": 13.4}
{"smiles": "COc1cccc(/C=C2\\SC(=S)N(CCC(=O)N3CCCCC3)C2=O)c1", "inhibition": -7.67}
{"smiles": "S=c1[nH]cnc2scc(-c3ccccc3)c12", "inhibition": 2.25}
{"smiles": "S=c1[nH]c(-c2ccccc2)cs1", "inhibition": -8.02}
{"smiles": "CCn1cc(C(=O)NCc2ccc(OC)cc2)c(=O)c2ccc(C)nc21", "inhibition": -3.98}
{"smiles": "O=C(NCCc1ccccc1)C(=O)NCC1CCCN1S(=O)(=O)c1ccccc1", "note": "(stereo not given)", "inhibition": -2.99}
{"smiles": "CCN(CC)c1ccc(/C=C2\\CCC(/C=C(\\C#N)C(=O)Nc3ccccc3F)=C2N2CCOCC2)cc1", "inhibition": -0.77}
{"smiles": "CCN(CC)c1ccc(/C=C2\\CCC(/C=C(/C#N)C(=O)Nc3ccccc3F)=C2N2CCOCC2)cc1", "inhibition": -9.82}
{"smiles": "N#C/C(=C/C1=C(N2CCOCC2)C(=C/c2ccc(Cl)cc2)/CC1)C(=O)Nc1ccccc1F", "inhibition": -12.3}
{"smiles": "N#C/C(=C\\C1=C(N2CCOCC2)C(=C\\c2ccc(Cl)cc2)/CC1)C(=O)Nc1ccccc1F", "inhibition": 8.68}
{"smiles": "CCOc1cccc(C2C(C(=O)c3ccc(C)o3)=C(O)C(=O)N2c2nnc(C)s2)c1", "note": "(stereo not given)", "inhibition": 3.08}
{"smiles": "CC1(c2ccccc2)NC(=O)N(NC(=O)COC(=O)c2cc(Br)ccc2O)C1=O", "note": "(stereo not given)", "inhibition": -5.16}
{"smiles": "O=C(NCCN1CCCCC1)c1ccc(Cl)nc1Cl", "inhibition": -3.64}
{"smiles": "Cc1ccc(S(=O)(=O)Nc2cc(Cl)c(O)cc2C)cc1", "inhibition": 6.58}
{"smiles": "Cc1ccc(S(=O)(=O)Nc2cccc3ncccc23)cc1", "inhibition": -4.33}
{"smiles": "Cc1ccc(S(=O)(=O)Nc2cccc3cccnc23)cc1", "inhibition": -11}
{"smiles": "Cc1ccc(S(=O)(=O)Nc2ccc(O)c3cccnc23)cc1", "inhibition": -4.48}
{"smiles": "Cc1nn(-c2ccccc2)c(C)c1/C=C/C(=O)OCC(=O)Nc1ncc(Cl)cc1Cl", "inhibition": -0.68}
{"smiles": "CCc1ccc2[nH]c(C)c(CN3CCCCCC3)c(=O)c2c1", "inhibition": 6.48}
{"smiles": "Cc1cc(NC(=O)CSc2nnc(-c3ccccc3)o2)no1", "inhibition": 14}
{"smiles": "Cc1ccc(NC(=O)CSc2nnc(-c3ccco3)o2)cc1", "inhibition": 5.76}
{"smiles": "Nc1ccc(-c2ccccc2)cc1", "inhibition": -0.13}
{"smiles": "O=C(O)c1ccc(N(c2ccccc2)c2ccccc2)cc1", "inhibition": -2.79}
{"smiles": "Cc1ccc(C(=O)Nc2ccc(N3CCN(C(=O)c4ccco4)CC3)cc2)cc1", "inhibition": -1.89}
{"smiles": "S=C1NC2(CCCCCC2)N=C1c1ccccc1", "inhibition": 6.12}
{"smiles": "S=C1NC2(CCCCC2)N=C1c1ccccc1", "inhibition": -4.42}
{"smiles": "CC(=O)Nc1nonc1-c1nc2ccccc2n1CC1CC1", "inhibition": 6.72}
{"smiles": "O=C(CSc1nnc(SCc2ccc(Cl)cc2)s1)N/N=C/c1ccc(C(=O)O)cc1", "inhibition": -0.08}
{"smiles": "CC1CCN(S(=O)(=O)c2ccc3c(c2)N(CC(=O)N(C)Cc2ccco2)C(=O)CO3)CC1", "inhibition": 3.45}
{"smiles": "N#C/C(=C/c1cn(-c2ccccc2)nc1-c1cccc(OCc2ccccc2)c1)C(=O)NCCCn1ccnc1", "inhibition": -3.98}
{"smiles": "CCCOc1cccc(-c2nn(-c3ccccc3)cc2/C=C(\\C#N)C(=O)NCCCn2ccnc2)c1", "inhibition": 1.02}
{"smiles": "O=C(NCCCn1ccnc1)c1cn(-c2ccccc2)nc1-c1ccc(F)cc1", "inhibition": 6.07}
{"smiles": "CCOc1cccc(-c2nn(-c3ccccc3)cc2/C=C(/C#N)C(=O)NCCCn2ccnc2)c1", "inhibition": 6.31}
{"smiles": "CC(C)C(=O)Nc1cccc(C(=O)Nc2cc([N+](=O)[O-])ccc2F)c1", "inhibition": -8.76}
{"smiles": "COc1ccc(C(=O)O/N=C(\\N)c2ccc(Cl)cc2)cc1", "inhibition": 2.64}
{"smiles": "CN1CCCN(C(=O)CNC(=O)c2ccccc2F)CC1", "inhibition": -1.28}
{"smiles": "Cc1c(C(C)(C)C)sc(=NC(=O)c2ccccc2O)n1C", "inhibition": -24.8}
{"smiles": "Nc1[nH]c(N=NC(=O)c2ccc(Cl)cc2)c2ccccc12", "inhibition": 10.9}
{"smiles": "Nc1[nH]c(N=NC(=O)c2ccccc2)c2ccccc12", "inhibition": 19}
{"smiles": "Nc1[nH]c(N=NC(=O)c2ccc(F)cc2)c2ccccc12", "inhibition": 12.2}
{"smiles": "CC(=O)N=Nc1[nH]c(N)c2ccccc12", "inhibition": -6.73}
{"smiles": "Cc1ccc(N2CC(C(=O)Nc3nc4ccc(S(C)(=O)=O)cc4s3)CC2=O)cc1", "note": "(stereo not given)", "inhibition": -4}
{"smiles": "COc1cc(C(=O)NCc2ccccc2)ccc1OC(F)F", "inhibition": 2.29}
{"smiles": "Cc1cccc(NC2=C/C(=N/S(=O)(=O)c3cccs3)c3ccccc3C2=O)c1", "inhibition": 22.8}
{"smiles": "O=C1C=C(Nc2ccc(O)cc2)C(=O)c2ccccc21", "inhibition": 24.1}
{"smiles": "O=S(=O)(/N=C(/Nc1ccccc1)c1ccccc1)c1cccs1", "inhibition": -0.58}
{"smiles": "Cc1ccc(NC2=C/C(=N/S(=O)(=O)c3cccs3)c3ccccc3C2=O)cc1", "inhibition": 2.95}
{"smiles": "Cc1ccc(NC2=CC(=O)C(=O)c3ccccc32)c(C)c1", "inhibition": -11}
{"smiles": "Cc1ccc(NC2=C/C(=N/S(=O)(=O)c3cccs3)c3ccccc3C2=O)cc1C", "inhibition": -0.69}
{"smiles": "O=C1C=C(Nc2ccccc2)c2ccccc2C1=O", "inhibition": -0.21}
{"smiles": "Cc1ccc(S(=O)(=O)/N=C2\\C=C(NS(=O)(=O)c3ccccc3)C(=O)c3ccccc32)c(C)c1", "inhibition": 10.6}
